High-throughput results: PubChem, National Center for Advancing Translational Sciences (NCATS)
An excerpt weighted towards active compounds, which were near 0.92% of everything screened.
RECQ1 helicase – RECQ1 (human) helicase inhibition. P46063. RECQ1 DNA unwinding, red fluorescence kinetic read. Potency, µM (titrated, usually from 57.3 µM), actives largely listed as inhibitors. 240,000 tested, 0.54% active. AID 2549; note: nearly all actives have a fitted effect of over 30% in size
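50 nM RECQ1T1 preincubated 15 min with compound in Tris pH 8.0 buffer with MgCl2, DTT, Tween-20 and 2.5 ug/ml poly(dI-dC); started with 200 nM TAMRA/BHQ-2 forked duplex and 2 mM ATP. Unwinding read as fluorescence (525/598 nm), two reads 2 h apart.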
BLM helicase inh – inhibitors of human Bloom syndrome helicase BLM | 350,000 tested, 0.2% active | P54132 | recombinant BLM DNA unwinding, fluorescence dequenching | AID 2528 | Potency, µM (highest dose often 56.1 µM), hits mostly inhibitors; note: nearly all actives have a fitted effect of over 35% in size
TDP1 inh – inhibitors of human tyrosyl-DNA phosphodiesterase TDP1. Q9NUW8. recombinant TDP1, AlphaScreen DNA substrate cleavage. Potency, µM (titrated, usually from 130 µM), most hits filed as inhibitors. 350,000 tested, 0.28% active. AID 485290; note: nearly all actives have a fitted effect of over 40% in size
Target sequence (Q9NUW8 whole entry, looked up): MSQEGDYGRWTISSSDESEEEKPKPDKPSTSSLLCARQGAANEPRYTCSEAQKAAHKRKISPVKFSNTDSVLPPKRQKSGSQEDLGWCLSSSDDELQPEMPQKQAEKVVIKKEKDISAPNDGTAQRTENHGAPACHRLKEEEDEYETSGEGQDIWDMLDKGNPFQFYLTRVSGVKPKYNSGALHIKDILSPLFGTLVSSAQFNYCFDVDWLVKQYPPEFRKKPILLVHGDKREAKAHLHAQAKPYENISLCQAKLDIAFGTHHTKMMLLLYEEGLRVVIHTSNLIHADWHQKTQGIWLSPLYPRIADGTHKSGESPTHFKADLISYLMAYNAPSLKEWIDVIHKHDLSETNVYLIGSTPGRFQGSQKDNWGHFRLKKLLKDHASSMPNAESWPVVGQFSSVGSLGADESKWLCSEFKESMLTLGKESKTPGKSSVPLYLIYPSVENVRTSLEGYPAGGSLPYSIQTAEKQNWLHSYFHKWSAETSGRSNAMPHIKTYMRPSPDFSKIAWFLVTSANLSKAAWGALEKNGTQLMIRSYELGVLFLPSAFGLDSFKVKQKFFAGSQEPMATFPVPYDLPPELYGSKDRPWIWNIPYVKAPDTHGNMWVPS
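Recombinant human Tdp1 (E. coli-expressed, 1 nM final) preincubated with compounds 15 min at room temperature, then 5'-biotin/3'-phosphotyrosine-FITC DNA substrate (15 nM final) added for 5 min. AlphaScreen beads (10 ug/ml final) added 10 min; cleavage lowers signal.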
APE1 inh-1 – inhibitors of human APE1 endonuclease; P27695; recombinant APE1, TAMRA/BHQ-2 abasic DNA cleavage fluorescence; Potency, µM (highest dose often 65.8 µM), hits mostly inhibitors; 350,000 tested, 0.35% active; note: nearly all actives have a fitted effect of over 55% in size
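Step 1: APE1 (0.75 nM) with compound, 15 min RT. Step 2: add 50 nM fluorophore/quencher THF duplex. Step 3: three fluorescence reads 60 s apart (525/598 nm); read 3 minus read 1 = reaction progress.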
FEN1 inhibitor – inhibitors of human flap endonuclease 1; Recombinant FEN1 flap cleavage, fluorescence, 15 min; Potency, µM (top dose mostly 114 µM), usual class: inhibitors; 390,000 tested, 0.35% active; note: nearly all actives have a fitted effect of over 65% in size
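With each library titrated from low to high concentration, compounds met 10 nM FEN1 for 15 min at room temperature before 50 nM substrate was added; readings at 0 and 15 min fed four-parameter Hill curve fits.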
DNA dye displace – counter-screen for APE1 inhibitors: DNA dye displacement. shares compounds with APE1 inh-1. DNA fluorescent dye displacement counterscreen, fluorescence. Potency, µM (doses to about 28.5 µM), usual class: inhibitors. 480 tested, 7% active. AID 2564;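 note: loss of thiazole orange fluorescence as the dye is displaced from duplex DNA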
Endo IV inh – Endo IV (E. coli) inhibition counter-screen; shares compounds with APE1 inh-1; E. coli Endo IV, fluorogenic AP-site DNA cleavage; Potency, µM (titrated, usually from 27.1 µM), usual class: inhibitors; 560 tested, 4% active; AID 2565
APE1 inh-2 – APE1 (human) endonuclease inhibition, confirmation. shares compounds with APE1 inh-1. purified APE1, fluorogenic abasic-site DNA cleavage. Potency, µM (highest dose often 57.1 µM), hits mostly inhibitors. 750 tested, 44% active; note: nearly all actives have a fitted effect of over 30% in size
APE1 FP inh – compounds that displace a DNA probe from human APE1; shares compounds with APE1 inh-1; APE1 binding to TAMRA-labelled double-stranded DNA, fluorescence polarization displacement; Potency, µM (titrated, usually from 28.5 µM), hits mostly inhibitors; 480 tested, 7% active; AID 2573
Numbers stand for hits; – = inactive; ? = inconclusive; · = not tested or not shown; [ ] = another dose, or the depositor's remark. Calls come from the whole dose curve; as a rule, active = well fitted curve in the direction sought with a large enough effect; inconclusive = small, poorly fitted or top-dose-only effect, or another doubt; inactive = no such curve, though single readings can be large; an effect the other way counts as inactive or inconclusive.

SMILES | RECQ1 helicase | BLM helicase inh | TDP1 inh | APE1 inh-1 | FEN1 inhibitor | DNA dye displace | Endo IV inh | APE1 inh-2 | APE1 FP inh
C(=C\c1ccco1)/C1=NN(c2ccccc2)C(c2ccco2)C1 (configuration not stated) | – | – | ? | – | – | · | · | · | ·
Cc1ccc(-n2nc3c(=O)n(CC(=O)Nc4ccccc4F)nc(C)c3c2C)c(C)c1 | · | – | – | · | – | · | · | · | ·
O=[N+]([O-])c1cc(/C=N\Nc2nccs2)ccc1O | 11.2µM | 28.2µM | ? | 7.08µM | · | 10µM | – | 1.58µM | 8.91µM
Cc1cc(N(C)C)ccc1/C=C/c1ccnc2ccccc12 | · | · | · | · | – | · | · | · | ·
CC(=O)c1cccc(Nc2ncnc3c2cnn3-c2cccc(Cl)c2)c1 | · | – | – | · | – | · | · | · | ·
CC(C)C[C@H](NC(=O)[C@H](CCCCN)NC(=O)CNC(=O)[C@H](CC(C)C)NC(=O)[C@@H](NC(=O)[C@@H]1CSSC[C@H](N)C(=O)N[C@@H](CO)C(=O)N[C@@H](CC(N)=O)C(=O)N[C@@H](CC(C)C)C(=O)N[C@@H](CO)C(=O)N[C@@H]([C@@H](C)O)C(=O)N1)C(C)C)C(=O)N[C@@H](CO)C(=O)N[C@@H](CCC(N)=O)C(=O)N[C@@H](CCC(=O)O)C(=O)N[C@@H](CC(C)C)C(=O)N[C@@H](Cc1cnc[nH]1)C(=O)N[C@@H](CCCCN)C(=O)N[C@@H](CC(C)C)C(=O)N[C@@H](CCC(N)=O)C(=O)N[C@H](C(=O)N[C@@H](Cc1ccc(O)cc1)C(=O)N1CCC[C@H]1C(=O)N[C@@H](CCCNC(=N)N)C(=O)N[C@H](C(=O)N[C@@H](CC(N)=O)C(=O)N[C@H](C(=O)NCC(=O)N[C@@H](CO)C(=O)NCC(=O)N[C@H](C(=O)N1CCC[C@H]1C(N)=O)[C@@H](C)O)[C@@H](C)O)[C@@H](C)O)[C@@H](C)O | – | – | – | – | · | · | · | · | ·
COc1ccc(OC)c(-c2csc(N(Cc3ccco3)C(=O)c3ccco3)n2)c1 | – | – | – | ? | – | – | ? | ? | –
CCN(c1ccccc1)S(=O)(=O)c1cc(C(=O)OC(C)C(=O)Nc2ccc3c(c2)OCCO3)ccc1C (configuration not stated) | – | – | · | 11.2µM | – | – | – | 14.1µM | ?
O=c1cc(-c2ccc(O)cc2)oc2c(C3OCC(O)C(O)C3O)c(O)c(C3OC(CO)C(O)C(O)C3O)c(O)c12 (configuration not stated) | – | – | · | 20µM | ? | – | – | 4.47µM | –
COc1cc(/C=C2\SC(=O)N(c3ccccc3Cl)C2=O)cc([N+](=O)[O-])c1O | ? | – | – | – | ? | · | · | · | ·
O=C1C[C@H](c2ccc3ccccc3c2)N1S(=O)(=O)c1ccccc1[N+](=O)[O-] | – | – | – | – | – | · | · | · | ·
O=C(O)c1cc(-c2ccc(/C=N/N3C(=O)C4C5C=CC(C6CC56)C4C3=O)o2)ccc1Cl (configuration not stated) | – | – | ? | ? | – | · | · | ? | ·
O=C(CSc1nc2ccccc2[nH]1)NC1CCCC1 | – | – | 44.7µM | ? | – | · | · | 39.8µM | ·
O=C(O)C1CC=CCC1C(=O)Nc1ccccc1 (configuration not stated) | – | – | 22.4µM | – | – | · | · | – | ·
COc1ccc(/C=C/c2cccc[n+]2C)c(O)c1 | · | – | · | – | – | · | · | · | ·
Cc1ccnc(NS(=O)(=O)c2ccc(NC(=O)C3C4C=CC(C4)C3C(=O)O)cc2)n1 (configuration not stated) | – | – | 50.1µM | ? | – | · | · | – | ·
CNC1CCC(c2ccc(Cl)c(Cl)c2)c2ccccc21 (configuration not stated) | – | – | – | – | · | · | · | · | ·
Nc1c(S(=O)(=O)O)cc(Nc2ccc(Nc3nc(Cl)nc(Nc4ccc(S(=O)(=O)O)cc4)n3)c(S(=O)(=O)O)c2)c2c1C(=O)c1ccccc1C2=O | 0.891µM | · | – | 0.631µM | 2µM | · | 10µM | 0.708µM | ·
COc1cc(N)c(Cl)cc1C(=O)OCCN1CCCCC1 | – | – | – | ? | 10.6µM | – | – | – | –
CCC(C(=O)Nc1ccc(C)c(Cl)c1)n1c(=O)c(-c2ccccc2NC(C)=O)nc2ccccc21 (configuration not stated) | · | – | – | · | – | · | · | · | ·
O=C1CCCC=C1[C@@H](O)C1CCCCC1 | –[11.5 µM] | –[12.4 µM] | –[21 µM] | –[12.4 µM] | · | · | · | · | ·
O=C(CCCSc1nc2ccccc2[nH]1)NC1CCCCC1 | – | – | – | – | – | · | · | · | ·
O=[N+]([O-])c1cccc2c[nH]nc12 | 28.2µM | – | · | 6.31µM | · | · | – | 12.6µM | ·
